The text below walks through data of PubChem BioAssay (NCI).

Some test systems named below: SR leukemia; RPMI-8226 leukemia; OVCAR-8 ovarian; OVCAR-5 ovarian; OVCAR-4 ovarian; SK-OV-3 ovarian; IGROV1 ovarian; OVCAR-3 ovarian; HS 578T breast; NCI/ADR-RES ovarian; T-47D breast; BT-549 breast; MDA-MB-435 melanoma; SW-620 colon; MCF7 breast; HCT-116 colon; HCC-2998 colon; KM12 colon.
Holding throughout (test): NCI-60 one-dose screen, 48 h (100 = growth as untreated, 0 = no growth, -100 = all killed)
Common to all, as to settings: 10 µM unless noted

This is part of a sample that, as a whole, favours compounds with a hit. Of some 83,000 tested, about 20% had one in any assay.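 Negative percent growth values reflect cell death: -40 means 40% of the cells present at the start died, and -100 means all died.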 Unmarked numbers belong to inactive results. Activity calls are given as the source filed them. How the source made its calls: active means growth percent below 10; inactive means the rest.

Consider `O=C1c2c(O)cc(O)cc2O[C@@H](c2ccc(O)cc2)[C@@H]1c1c(O)cc(O)c2c(=O)cc(-c3ccc(O)c(O)c3)oc12`, for which the growth with SR leukemia was 103%; in the assay on RPMI-8226 leukemia, 100%; in the assay on OVCAR-8 ovarian, 101%; in the assay on OVCAR-5 ovarian, 98.6%; with OVCAR-4 ovarian, 97.8%; in the assay on SK-OV-3 ovarian, 86.5%. In addition, the growth in the assay on IGROV1 ovarian was 101%; with OVCAR-3 ovarian, 106%; with HS 578T breast it was 102%; with NCI/ADR-RES ovarian it was 95.7%; in the assay with T-47D breast, 105%; in the assay with BT-549 breast, 98.3%. Further, the growth in the assay on MDA-MB-435 melanoma is 110%; with SW-620 colon, 107%; with MCF7 breast it was 99.9%; in the assay on HCT-116 colon, 100%; in the assay with HCC-2998 colon, 111%; in the assay with KM12 colon, 97.1%.

As for `NC(=O)C(=Cc1ccc(Cl)cc1)C(N)=O`, the growth is 53.3% with SR leukemia; 41.9% with RPMI-8226 leukemia; 65.6% in the assay with OVCAR-8 ovarian; 78.2% in the assay on OVCAR-5 ovarian; 62.3% in the assay with OVCAR-4 ovarian; 117% in the assay with SK-OV-3 ovarian. Further, the growth was 59.1% in the assay with IGROV1 ovarian; 52% in the assay on OVCAR-3 ovarian; 89.7% in the assay on HS 578T breast; 57.1% in the assay on NCI/ADR-RES ovarian; 45.2% in the assay on T-47D breast; 58.1% in the assay with BT-549 breast. Besides, the growth is 69.6% with MDA-MB-435 melanoma; 52.2% in the assay with SW-620 colon; 34.4% in the assay with MCF7 breast; 52.2% in the assay on HCT-116 colon; 85.7% in the assay with HCC-2998 colon; 85.2% in the assay on KM12 colon.

Take `CC1(C)CC[C@]2(C(=O)O)CC[C@]3(C)C(=CCC4[C@@]5(C)C[C@@H](O)[C@@H]6OC(c7cccc([N+](=O)[O-])c7)OC[C@@]6(C)C5CC[C@]43C)C2C1` (some centres undefined): the growth was 72.7% in the assay with SR leukemia; 56% in the assay on RPMI-8226 leukemia; 58.7% in the assay with OVCAR-8 ovarian; 97.2% in the assay with OVCAR-5 ovarian; 83.2% in the assay on OVCAR-4 ovarian; 105% in the assay on SK-OV-3 ovarian. Also, the growth in the assay on IGROV1 ovarian is 74.4%; with OVCAR-3 ovarian, 81.9%; in the assay on HS 578T breast it was 94.1%; with NCI/ADR-RES ovarian it was 39.7%; with T-47D breast it was 93.1%; in the assay with BT-549 breast, 77.3%. Moreover, the growth in the assay with MDA-MB-435 melanoma is 85.5%; in the assay with SW-620 colon, 73.7%; with MCF7 breast it was 74.4%; in the assay with HCT-116 colon, 49.5%; with HCC-2998 colon, 42%; with KM12 colon, 46.1%.

For `CC(=O)C1=NN(c2ccc(Cl)cc2)C(=O)CN1C`, the growth in the assay with SR leukemia was 102%; in the assay on RPMI-8226 leukemia, 115%; with OVCAR-8 ovarian it was 102%; with OVCAR-5 ovarian, 95%; with OVCAR-4 ovarian, 114%; with SK-OV-3 ovarian, 113%. The growth in the assay on IGROV1 ovarian was 103%; in the assay on OVCAR-3 ovarian it was 123%; in the assay on HS 578T breast it was 107%; in the assay on NCI/ADR-RES ovarian, 105%; with T-47D breast, 96.6%; in the assay with BT-549 breast, 96.6%. Moreover, the growth in the assay with MDA-MB-435 melanoma was 103%; in the assay on SW-620 colon, 106%; with MCF7 breast it was 96.1%; in the assay on HCT-116 colon it was 99.8%; in the assay with HCC-2998 colon it was 104%; in the assay on KM12 colon, 102%.

Take `CCCCOc1ccc(S(=O)(=O)N2CCN(c3nccc(N4CCOCC4)n3)CC2)cc1`: the growth is 46.3% in the assay with SR leukemia; 6.35% (active) in the assay with RPMI-8226 leukemia; 49.5% with OVCAR-8 ovarian; 56.2% in the assay with OVCAR-5 ovarian; 49.4% in the assay with OVCAR-4 ovarian; 12.8% in the assay on SK-OV-3 ovarian. Besides, the growth in the assay with IGROV1 ovarian was 9.51% (active); in the assay with OVCAR-3 ovarian it was 105%; in the assay on HS 578T breast, 69.4%; in the assay with NCI/ADR-RES ovarian, 31.2%; in the assay with T-47D breast, 69%; with BT-549 breast, 13%. In addition, the growth with MDA-MB-435 melanoma is 14.5%; in the assay on SW-620 colon it was 34.8%; in the assay with MCF7 breast, 87.5%; in the assay on HCT-116 colon, 12.6%; with HCC-2998 colon it was 33.8%; in the assay with KM12 colon, 16%.

In the case of `Oc1ccccc1-c1nnc(SCc2ccc(O)c3ncccc23)o1`, the growth was 43.3% with SR leukemia; 13.5% with RPMI-8226 leukemia; 26.4% in the assay with OVCAR-8 ovarian; 68.4% with OVCAR-5 ovarian; 35.9% in the assay with OVCAR-4 ovarian; 19.5% in the assay with SK-OV-3 ovarian. Moreover, the growth with IGROV1 ovarian is 53%; in the assay on OVCAR-3 ovarian it was 29.7%; in the assay on HS 578T breast, 6.2% (active); with NCI/ADR-RES ovarian it was 49%; with T-47D breast, 11.6%; in the assay with BT-549 breast, 32.3%. Also, the growth is 18.5% in the assay on MDA-MB-435 melanoma; 28.2% in the assay with SW-620 colon; 6.74% (active) in the assay with MCF7 breast; 10.5% in the assay on HCT-116 colon; 46% with HCC-2998 colon; 29.3% with KM12 colon.

For `CCNC(=O)Oc1ccc(/C(=C(/C)c2ccccc2)c2ccc(OCCN3CCCC3)cc2)cc1`, the growth in the assay with SR leukemia is 32.3%; with RPMI-8226 leukemia, 33%; with OVCAR-8 ovarian, 89.5%; in the assay with OVCAR-5 ovarian, 82.3%; in the assay with OVCAR-4 ovarian, 81.7%; with SK-OV-3 ovarian, 95.8%. Also, the growth with IGROV1 ovarian is 80.5%; in the assay with OVCAR-3 ovarian, 76.6%; with HS 578T breast it was 78.4%; in the assay with NCI/ADR-RES ovarian, 76.3%; with T-47D breast it was 51.8%; in the assay on BT-549 breast, 70.4%. The growth in the assay with MDA-MB-435 melanoma was 81.6%; in the assay with SW-620 colon, 80.3%; in the assay on MCF7 breast it was 26.9%; in the assay with HCT-116 colon it was 38.3%; in the assay with HCC-2998 colon it was 93.4%; with KM12 colon, 81.8%.

With `COc1ccc(/C=C/C(=O)c2nnn(-c3ccc(Br)cc3)c2C)cc1OC`, the growth in the assay on SR leukemia is 52.6%; with RPMI-8226 leukemia, 10.5%; in the assay on OVCAR-8 ovarian, 82.7%; in the assay on OVCAR-5 ovarian it was 94.1%; in the assay with OVCAR-4 ovarian, 71.6%; with SK-OV-3 ovarian it was 90.3%. In addition, the growth with IGROV1 ovarian was 69.2%; in the assay with OVCAR-3 ovarian, 52.9%; in the assay on HS 578T breast it was 92.5%; with NCI/ADR-RES ovarian it was 59.3%; in the assay with T-47D breast, 66.4%; in the assay with BT-549 breast, 63.9%. For the same compound, the growth in the assay on MDA-MB-435 melanoma was 61.3%; with SW-620 colon it was 51.6%; in the assay on MCF7 breast, 12.9%; in the assay on HCT-116 colon, 5.41% (active); in the assay on HCC-2998 colon it was 83.7%; in the assay on KM12 colon, 66.7%.
